# Assay results taken from PubChem BioAssay (Tox21).
# Values joined by “and” are separate entries in the source; they are usually repeats but may differ in a detail not shown here. Equal values may be shown once. Values without a mark were called inactive. Records with an inconclusive call do not appear. Entries that show only a call come without a potency. Active and inactive are the calls of the source. Unless noted, calls follow the shape of the dose curve; as a rule, active = well fitted curve in the direction sought with a large enough effect in the repeat runs; inconclusive = weak or mixed curves; inactive = no such curve, though single readings can be large; an effect the other way counts as inactive or inconclusive.
# Legend:
# [1] = qHTS assay for small molecules that induce genotoxicity in human embryonic kidney cells expressing luciferase-tagged ATAD5 (AID 651632); also: nearly all actives have a fitted effect of over 15% in size; also: potency is read from the fitted curve at half-maximal effect
# In short: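 Concentration-response screen for ATAD5 upregulation in HEK293T luciferase reporter cells; 16 hr treatment at 37C, then luminescence after 30 min with Amplite at room temperature.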
# [2] = qHTS assay for small molecules that induce genotoxicity in human embryonic kidney cells expressing luciferase-tagged ATAD5 - cell viability (AID 651634; calls by dose curve; also: nearly all actives have a fitted effect of over 25% in size; also: potency is read from the fitted curve at half-maximal effect)
# In short: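 15.5 hr compound or vehicle exposure of HEK293T cells expressing luciferase-tagged ATAD5 at 37C; live-cell protease activity is read by fluorescence after 30 min of CellTiter-Fluor.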
# [3] = qHTS assay for small molecule disruptors of the mitochondrial membrane potential - cell viability (AID 720634; calls by dose curve; also: nearly all actives have a fitted effect of over 20% in size; also: potency is read from the fitted curve at half-maximal effect)
# In short: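 In this qHTS format, HepG2 cells plated overnight were pinned with compound, incubated 1 hr, and assayed for ATP luminescence with CellTiter-Glo after m-MPI dye addition.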
# [4] = qHTS assay for small molecule disruptors of the mitochondrial membrane potential (AID 720635); also: potency is read from the fitted curve at half-maximal effect
# In short: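 HepG2 cells (2,000/well) attached overnight at 37C, then took compound for 1 hr at 37C, 5% CO2. Mito-MPS dye was added for 30 min; fluorescence was read at 490/535 nm (monomers) and 540/590 nm (aggregates).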
# [5] = qHTS assay to test for compound auto fluorescence at 590 nm (red) in HepG2 cells (AID 720674)
# In short: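 Intrinsic compound fluorescence in the red window (Ex/Em 540/590 nm) is measured in attached HepG2 cells exposed for 1 hr, DMSO vehicle as baseline, benchmarked to Rose Bengal sodium.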
# [6] = qHTS assay to test for compound auto fluorescence at 535 nm (green) in HepG2 cells (AID 720675)
# [7] = qHTS assay to test for compound auto fluorescence at 460 nm (blue) in HEK293 cells (AID 720678)
# In short: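 Auto fluorescence in the blue band was quantified as triamterene equivalency. HEK293 cells were seeded at 2,000/well, dosed after a 4-5 hr attachment, and kept overnight at 37C before the 405/460 nm reading.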
# [8] = qHTS assay to test for compound auto fluorescence at 590 nm (red) in HEK293 cells (AID 720679)
# In short: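 Autofluorescence equivalency to Rose Bengal sodium, 540/590nm, in HEK293 cells exposed overnight to 23 nL compound per well.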
# [9] = qHTS assay to test for compound auto fluorescence at 535 nm (green) in HEK293 cells (AID 720680)
# [10] = qHTS assay to test for compound auto fluorescence at 460 nm (blue) in HEK293 cell free culture (AID 720681)
# In short: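 Test compounds were pinned into cell-free culture medium (DMEM with 10% FBS) and fluorescence was read directly at Ex/Em 405/460 nm. Signals were expressed as fluorescence equivalents of triamterene, with DMSO vehicle as control.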
# [11] = qHTS assay to test for compound auto fluorescence at 535 nm (green) in HEK293 cell free culture (AID 720682)
# In short: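 Measurement is a direct plate read of green fluorescence (485 nm in, 535 nm out) after compound addition to serum-supplemented DMEM lacking cells, with fluorescein used to express intensities.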
# [12] = qHTS assay to test for compound auto fluorescence at 590 nm (red) in HepG2 cell free culture (AID 720684)
# In short: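 Ex 540 / Em 590 nm read of compound in cell-free MEM (10% FBS). Rose Bengal sodium reference.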
# [13] = qHTS assay to test for compound auto fluorescence at 460 nm (blue) in HepG2 cell free culture (AID 720685)
# In short: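 Cell-free plates of MEM plus 10% FBS received 23 nL compound or DMSO vehicle; blue-channel (405/460 nm) intensity scored against triamterene as reference fluorophore.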
# [14] = qHTS assay to test for compound auto fluorescence at 535 nm (green) in HepG2 cell free culture (AID 720686)
# [15] = qHTS assay to test for compound auto fluorescence at 460 nm (blue) in HepG2 cells (AID 720687)
# In short: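 Cells (2,000/well in MEM with 10% FBS) attached overnight at 37 C, then were exposed to compound or DMSO for 1 hr at 37 C, 5% CO2. Fluorescence read at Ex/Em 405/460 nm, expressed as triamterene-equivalent signal.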
# [16] = biological target: Glucocorticoid receptor (Homo sapiens) (UniProt P04150); experiment: qHTS assay to identify small molecule agonists of the glucocorticoid receptor (GR) signaling pathway (AID 720691; active = well fitted activation curve with a large enough effect in the signal ratio in the repeat runs, not every such curve was filed as active; the % refers to the signal ratio); conditions: GR-bla HeLa, beta-lactamase reporter ratio, 18 h; activation: at 62.4 µM (top of the series)
# In short: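 Measures GR pathway activation through a GRE-beta-lactamase reporter stably integrated in HeLa cells, with 18 h compound treatment at 37 C and fluorescence detection using a FRET substrate.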
# [17] = qHTS assay to test for compound auto fluorescence at 590 nm (red) in HEK293 cell free culture (AID 720683)
# In short: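 Tox21 10K library compounds were pinned into cell-free DMEM with 10% FBS and fluorescence was read at excitation 540 nm. Activity is expressed as Rose Bengal sodium equivalency.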
# [18] = qHTS assay for small molecule agonists of the p53 signaling pathway - cell viability (AID 651633; calls by dose curve; also: nearly all actives have a fitted effect of over 30% in size; also: potency is read from the fitted curve at half-maximal effect)
# In short: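 p53RE-bla cells, seeded at 4,000 per well and rested 5 h at 37 C/5% CO2, received compounds in DMSO for 16 h at 37 C. CellTiter-Glo was then added, and luminescence was read after 30 min at room temperature to gauge cytotoxicity.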
# [19] = biological target: Glucocorticoid receptor (Homo sapiens) (UniProt P04150); experiment: qHTS assay to identify small molecule antagonists of the glucocorticoid receptor (GR) signaling pathway (AID 720692; active = well fitted inhibition curve with a large enough effect in the signal ratio in the repeat runs, not every such curve was filed as active; the % refers to the signal ratio; also: potency is read from the fitted curve at half-maximal effect)
# In short: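 Tox21 10K library screened in concentration-response for blockade of dexamethasone (5 nM final)-induced GRE-bla reporter activity in HeLa cells; 18 h treatment, fluorescence read.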
# Chain of Glucocorticoid receptor (Homo sapiens) (P04150 whole entry, looked up): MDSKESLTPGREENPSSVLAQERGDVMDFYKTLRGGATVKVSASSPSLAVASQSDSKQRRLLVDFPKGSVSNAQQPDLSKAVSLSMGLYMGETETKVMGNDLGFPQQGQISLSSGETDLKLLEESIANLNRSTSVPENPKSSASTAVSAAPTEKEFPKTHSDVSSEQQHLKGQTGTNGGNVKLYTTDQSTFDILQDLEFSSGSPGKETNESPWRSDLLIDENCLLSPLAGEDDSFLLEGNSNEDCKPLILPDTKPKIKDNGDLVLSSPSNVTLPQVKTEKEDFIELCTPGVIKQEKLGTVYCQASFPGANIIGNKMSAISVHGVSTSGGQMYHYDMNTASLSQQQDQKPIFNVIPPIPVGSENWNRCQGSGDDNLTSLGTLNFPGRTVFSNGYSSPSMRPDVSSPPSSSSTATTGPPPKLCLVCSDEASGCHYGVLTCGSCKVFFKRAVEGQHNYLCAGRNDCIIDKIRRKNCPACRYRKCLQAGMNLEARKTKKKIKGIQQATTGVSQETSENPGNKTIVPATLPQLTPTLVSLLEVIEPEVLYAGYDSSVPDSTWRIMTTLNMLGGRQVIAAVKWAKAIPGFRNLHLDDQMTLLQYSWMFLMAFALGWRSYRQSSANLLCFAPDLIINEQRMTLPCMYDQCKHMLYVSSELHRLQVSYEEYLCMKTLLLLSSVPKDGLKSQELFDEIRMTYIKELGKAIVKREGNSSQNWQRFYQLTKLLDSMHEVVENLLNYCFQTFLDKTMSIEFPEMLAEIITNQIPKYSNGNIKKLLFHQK
smiles,measurement,setting,value
Cc1ccc2ccc3cccc4ccc1c2c34,Potency,[1],inactive
same,Potency,[2],inactive
same,Potency,[3],inactive
same,Potency,[4],38.5 µM (active)
same,Potency,[5],inactive
same,Potency,[6],inactive
same,Potency,[7],inactive
same,Potency,[8],inactive
same,Potency,[9],inactive
same,Potency,[10],inactive
same,Potency,[11],inactive
same,Potency,[12],inactive
same,Potency,[13],inactive
same,Potency,[14],inactive
same,Potency,[15],inactive
same,Potency,[16],inactive
c1ccc(Sc2ccccc2)cc1,Potency,[1],inactive
same,Potency,[2],inactive
same,Potency,[3],inactive
same,Potency,[5],inactive
same,Potency,[6],inactive
same,Potency,[7],inactive
same,Potency,[8],inactive
same,Potency,[9],inactive
same,Potency,[10],inactive
same,Potency,[11],inactive
same,Potency,[17],inactive
same,Potency,[12],inactive
same,Potency,[13],inactive
same,Potency,[14],inactive
same,Potency,[15],inactive
O=C(Oc1ccccc1)c1cccc(C(=O)Oc2ccccc2)c1,Potency,[1],3.86 µM (active)
same,Potency,[2],inactive
same,Potency,[4],32.3 µM (active)
same,Potency,[5],inactive
same,Potency,[6],inactive
same,Potency,[7],inactive
same,Potency,[8],inactive
same,Potency,[9],inactive
same,Potency,[10],inactive
same,Potency,[11],inactive
same,Potency,[17],inactive
same,Potency,[12],inactive
same,Potency,[13],inactive
same,Potency,[14],inactive
same,Potency,[15],inactive
same,Potency,[16],inactive
Clc1ccc(C(Cn2ccnc2)OCc2c(Cl)cccc2Cl)c(Cl)c1 (centres undefined),Potency,[1],inactive
same,Potency,[2],inactive
same,Potency,[3],inactive
same,Potency,[4],inactive
same,"fluorescence, relative to Rose Bengal",[5],0.526% [at 18.6 µM]
same,"fluorescence, % of fluorescein control",[6],-0.003% [at 18.6 µM]
same,"fluorescence, % of triamterene",[7],-0.277% [at 18.6 µM]
same,"fluorescence, % of fluorescent control",[8],-0.295% [at 18.6 µM]
same,"fluorescence, % of fluorescein",[9],0.16% [at 18.6 µM]
same,"fluorescence, % of fluorescent control",[10],-0.0423% [at 18.6 µM]
same,activity change,[11],"-0.0265% [at 18.6 µM, hits give high values]"
same,"fluorescence, % of fluorescent control",[17],-0.276% [at 18.6 µM]
same,"fluorescence, % of Rose Bengal",[12],-0.46% [at 18.6 µM]
same,"fluorescence, % of fluorescent control",[13],0% [at 18.6 µM]
same,"fluorescence, % of fluorescein control",[14],0.0431% [at 18.6 µM]
same,"fluorescence, % of fluorescent control",[15],0.116% [at 18.6 µM]
CC(C)(C)C1=CC(=O)C=C(C(C)(C)C)C1=O,Potency,[1],inactive
same,Potency,[2],30.6 µM (active)
same,Potency,[3],61.1 µM (active)
same,Potency,[4],7.7 µM (active)
same,Potency,[5],inactive
same,Potency,[6],inactive
same,Potency,[7],inactive
same,Potency,[8],inactive
same,Potency,[9],inactive
same,Potency,[10],inactive
same,Potency,[11],inactive
same,Potency,[17],inactive
same,Potency,[12],inactive
same,Potency,[13],inactive
same,Potency,[14],inactive
same,Potency,[15],inactive
same,Potency,[16],inactive
CCN(CC)c1ccc(N)cc1,Potency,[1],inactive
same,Potency,[18],inactive
same,Potency,[4],49.9 µM (active)
same,Potency,[5],inactive
same,Potency,[6],inactive
same,Potency,[7],inactive
same,Potency,[8],inactive
same,Potency,[9],inactive
same,Potency,[10],inactive
same,Potency,[11],inactive
same,Potency,[17],inactive
same,Potency,[12],inactive
same,Potency,[13],inactive
same,Potency,[14],inactive
same,Potency,[15],inactive
same,Potency,[16],inactive
C[C@@]12C(=O)OC(=O)[C@]1(C)C1CCC2O1,Potency,[1],0.902 µM (active)
same,Potency,[2],3.59 µM (active)
same,Potency,[3],inactive
same,Potency,[4],0.101 µM (active)
same,"fluorescence, relative to Rose Bengal",[5],0.463% [at 18.6 µM]
same,"fluorescence, % of fluorescein control",[6],-0.0054% [at 18.6 µM]
same,"fluorescence, % of triamterene",[7],-0.421% [at 18.6 µM]
same,"fluorescence, % of fluorescent control",[8],-0.0987% [at 18.6 µM]
same,"fluorescence, % of fluorescein",[9],0.0141% [at 18.6 µM]
same,"fluorescence, % of fluorescent control",[10],-0.101% [at 18.6 µM]
same,activity change,[11],"-0.057% [at 18.6 µM, hits give high values]"
same,"fluorescence, % of fluorescent control",[17],0.092% [at 18.6 µM]
same,"fluorescence, % of Rose Bengal",[12],-0.0041% [at 18.6 µM]
same,"fluorescence, % of fluorescent control",[13],-0.0149% [at 18.6 µM]
same,"fluorescence, % of fluorescein control",[14],-0.0053% [at 18.6 µM]
same,"fluorescence, % of fluorescent control",[15],-0.0452% [at 18.6 µM]
COc1cc(C(=O)NS(=O)(=O)c2ccccc2C)ccc1Cc1cn(C)c2ccc(NC(=O)OC3CCCC3)cc12,Potency,[1],inactive
same,Potency,[2],inactive
same,Potency,[3],inactive
same,Potency,[4],9.44 µM (active)
same,Potency,[5],inactive
same,Potency,[6],inactive
same,Potency,[7],inactive
same,Potency,[8],inactive
same,Potency,[9],inactive
same,Potency,[10],inactive
same,Potency,[11],inactive
same,Potency,[17],inactive
same,Potency,[12],inactive
same,Potency,[13],inactive
same,Potency,[14],inactive
same,Potency,[15],inactive
same,Potency,[16],inactive
same,Potency,[19],12 µM (active)
CC(C(O)c1ccccc1)N(C)CCOC(c1ccccc1)c1ccccc1 (centres undefined),Potency,[1],inactive
same,Potency,[2],inactive
same,Potency,[3],inactive
same,Potency,[5],inactive
same,Potency,[6],inactive
same,Potency,[7],inactive
same,Potency,[8],inactive
same,Potency,[9],inactive
same,Potency,[10],inactive
same,Potency,[11],inactive
same,Potency,[17],inactive
same,Potency,[12],inactive
same,Potency,[13],inactive
same,Potency,[14],inactive
same,Potency,[15],inactive
same,Potency,[16],inactive
CCCCCCC(C)OC(=O)COc1nc(F)c(Cl)c(N)c1Cl (centres undefined),Potency,[1],inactive
same,Potency,[2],inactive
same,Potency,[4],61.1 µM (active)
same,Potency,[5],inactive
same,Potency,[6],inactive
same,Potency,[7],inactive
same,Potency,[8],inactive
same,Potency,[9],inactive
same,Potency,[10],inactive
same,Potency,[11],inactive
same,Potency,[17],inactive
same,Potency,[12],inactive
same,Potency,[13],inactive
same,Potency,[14],inactive
same,Potency,[15],inactive
CSc1ccc2c(c1)N(CCC1CCCCN1C)c1ccccc1S2 (centres undefined),Potency,[1],inactive
same,Potency,[2],29.8 µM (active) and 68.3 µM (active)
same,Potency,[5],inactive
same,Potency,[6],inactive
same,Potency,[7],inactive
same,Potency,[8],inactive
same,Potency,[9],inactive
same,Potency,[10],inactive
same,Potency,[11],inactive
same,Potency,[17],inactive
same,Potency,[12],inactive
same,Potency,[13],inactive
same,Potency,[14],inactive
same,Potency,[15],inactive
CC(C)(c1cc(Br)c(OCCO)c(Br)c1)c1cc(Br)c(OCCO)c(Br)c1,Potency,[1],inactive
same,Potency,[2],37.7 µM (active)
same,Potency,[3],inactive
same,Potency,[4],5.97 µM (active)
same,Potency,[5],inactive
same,Potency,[6],inactive
same,Potency,[7],inactive
same,Potency,[8],inactive
same,Potency,[9],inactive
same,Potency,[10],inactive
same,Potency,[11],inactive
same,Potency,[12],inactive
same,Potency,[13],inactive
same,Potency,[14],inactive
same,Potency,[15],inactive
CCCCCCCCCCCCN(CCO)CCO,Potency,[1],inactive
same,Potency,[18],54.3 µM (active)
same,Potency,[5],inactive
same,Potency,[6],inactive
same,Potency,[7],inactive
same,Potency,[8],inactive
same,Potency,[9],inactive
same,Potency,[10],inactive
same,Potency,[11],inactive
same,Potency,[17],inactive
same,Potency,[12],inactive
same,Potency,[13],inactive
same,Potency,[14],inactive
same,Potency,[15],inactive
